NLRP3 yeast inh = inhibitors of NALP3 inflammasome in yeast. Yeast reconstituted NLRP3/ASC/caspase-1, beta-gal luminescence, 24 h. inhibition, % at 10 µM. 330,000 tested, 0.39% active;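 active means inhibition of 50% or more; inactive means inhibition below 50%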;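 further: plate controls were induced DMSO wells for no effect and uninduced yeast grown without galactose for full effect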
V-ATPase pHluor = alters yeast V-ATPase proton transport | 350,000 tested, 0.37% active | response, % at 10 µM | AID 504577 | S. cerevisiae, pHLuorin cytosolic pH fluorescence; in the data active means response mostly above about 7.3%, no sharp cut-off; inactive means mostly below about 5.4%; further: actives read high
TIM10 inh = TIM10 yeast growth inhibition; inhibition, % at 10 µM; S. cerevisiae TIM10 strain growth, BacTiter-Glo luminescence, 24 h; 330,000 tested, 1.4% active; AID 463195;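 active means inhibition of 40% or more at the single tested concentration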;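 further: wild-type TIM10 isogenic control strain grown at permissive 25 °C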
tim10-1 inh = inhibits growth of tim10-1 mutant yeast. S. cerevisiae tim10-1 ts strain growth, BacTiter-Glo, 24 h. inhibition, % at 20 µM. 330,000 tested, 2.2% active. AID 463190;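 active means inhibition of at least 40%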;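 further: mutant grown at 25 °C; 0% = DMSO wells with yeast and 100% = wells holding no yeast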
tim23-1 inh = tim23-1 yeast growth inhibition. AID 463212. S. cerevisiae tim23-1 growth, BacTiter-Glo luminescence, 24 h. 330,000 tested, 1.3% active. inhibition, % at 20 µM;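 active means growth inhibition of the mutant yeast at or above 50%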;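 further: temperature-sensitive mutant grown at 25 °C; plate controls were DMSO-treated mutant yeast for no effect and medium wells lacking yeast for full effect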
NALP1 inh = NALP1 inhibition; S. cerevisiae NALP1/ASC/caspase-1 growth, X-gal OD620, 72 h; inhibition, % at 10 µM; 280,000 tested, 0.61% active; in the data active means inhibition mostly above about 24%, no sharp cut-off; inactive means mostly below about 32%
tim10-1 conf = confirmation of tim10-1 mutant yeast growth inhibitors; shares compounds with tim10-1 inh; S. cerevisiae tim10-1 ts strain growth, BacTiter-Glo, 24 h; inhibition, % at 20 µM; 7,400 tested, 56% active; AID 463213;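 active means inhibition of yeast growth at or above a set limit in either of two repeat tests at 20 µM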;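 further: tim10-1 mutant grown at permissive 25 °C to find synthetic lethal compounds; 0% = DMSO yeast wells and 100% = medium wells without yeast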
An asterisk follows results filed as active; . = no result shown. A selection: hits, their analogues and other compounds. The true share with any hit is near 4.2%.

SMILES	NLRP3 yeast inh	V-ATPase pHluor	TIM10 inh	tim10-1 inh	tim23-1 inh	NALP1 inh	tim10-1 conf
COc1ccccc1NC1CCCCC1NS(=O)(=O)c1ccccc1 (configuration not stated)	1	0	15	43*	31	24	6
CCCC(=O)Nc1ccccc1NC(=O)c1ccc(OC)cc1	-13	8	7	3	1	1	.
COc1ccc(OC)c(/C=C/C(=O)OCC(=O)N2CCN(S(=O)(=O)c3ccc(C)cc3C)CC2)c1	11	-3	6	13	9	.	.
O=C(Nc1ccccc1C(=O)Nc1ccccc1C(=O)O)c1ccccc1	18	-1	9	47*	31	9	26
Cc1ccccc1CN(CC(=O)Nc1cccc([N+](=O)[O-])c1)S(=O)(=O)c1ccc(Cl)cc1	2	-2	12	45*	33	29	24
O=C(NC(=S)Nc1ccccc1N1CCCC1)c1ccc(F)cc1	-27	4	14	41*	12	3	28
CC12CN(NC(=O)c3ccccc3F)C3(C#N)CC1CCC23C (configuration not stated)	5	1	18	29	18	-6	.
CCOC(=O)C1Nc2ccc(C(F)(F)F)cc2C2c3ccccc3CC12 (configuration not stated)	46	0	-9	57*	0	.	53*
N/C(=N\OC(=O)c1ccc(Cl)cc1)c1ccc(Cl)cc1	33	0	12	43*	23	-142	34*
Cc1c(C(=N)C(C#N)C#N)c(=N)oc2c1ccc1ccccc12	4	-1	35	41*	20	25	29
Cc1nc(-c2ccccc2)cc(=O)[nH]1	15	-2	7	8	0	22	.
Cc1onc(-c2ccccc2)c1C(=O)Nc1nnc(-c2ccncc2)s1	25	-4	24	44*	31	16	39*
Cc1ccc(-n2c(-c3ccccc3)c[n+]3c2CCc2ccccc2-3)c(C)c1	-3	-2	32	43*	18	-34	28
Cc1cccn2c(=O)c3cc(C(=O)NC4CCCC4)c(=N)n(Cc4ccc(F)cc4)c3nc12	7	2	13	43*	19	8	-18
COc1ccc2nc(NC(=O)Cc3cccs3)sc2c1	38	.	5	8	20	23	.
CC(C)(C)NS(=O)(=O)c1ccc(Oc2ncc(C(F)(F)F)cc2Cl)cc1	-10	-1	30	41*	34	29	38*
Cc1ccc(/C=N/Nc2ncc(Cl)cc2Cl)s1	42	0	19	42*	30	4	17
O=S(=O)(Nc1ccc(-n2cccc2)cc1)c1ccc(Cl)cc1Cl	37	3	33	48*	13	50	26
CCCOC(=O)c1ccc(Oc2c(-c3ccc(OC)cc3O)n[nH]c2C)cc1	9	0	16	24	20	4	.
COc1cc(CNC2CCCC2)c(Br)cc1OC1CCCC1	31	-3	13	-28	24	1	.
COc1ccc(Oc2nc(-c3ccncc3)nc3ccccc23)cc1	11	0	32	39	48	11	.
CCOC(=O)CNC(=O)C1(NC(=O)CNC(=O)OCc2ccccc2)CCCC1	.	-9	.	.	.	.	.
COc1ccc(CN(CC(=O)NCc2ccc(F)cc2)C(=O)CCC(=O)Nc2ccccn2)cc1	19	-5	7	-25	2	2	.
CCn1nc(C)c(NC(=O)c2cnn3c(C(F)F)cc(-c4ccccc4)nc23)c1C	1	-1	19	42*	19	-17	16
Cc1ccc(S(=O)(=O)N/N=C2/CC(c3ccccc3)Oc3ccccc32)cc1[N+](=O)[O-] (configuration not stated)	-3	-2	28	20	14	-2	.
CCSc1ncccc1C(=O)N[C@@H](CCSC)C(=O)OC	2	-3	18	4	11	.	.
CCOC(=O)c1c(NC(=O)COC(=O)CCOc2cc(C)ccc2C)sc(C(=O)N(C)C)c1C	.	0	.	.	.	.	.
O=C(CN1C(=O)NC2(CCCc3ccccc32)C1=O)Nc1cc(F)ccc1F (configuration not stated)	10	-2	1	8	6	.	.

From PubChem
